Hits are enriched below; roughly 5.7% of the tested compounds scored in any of these assays.
hgDAF-12 ag = hgDAF-12 agonism, primary luciferase screen; HEK293 GAL4-hgDAF12 UAS-luciferase reporter, agonist luminescence; normalized to butyrate control; activation, % at 6.8 µM; 1.8% of 370,000 active; AID 687014;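 active means activation above a cutoff set at the mean of all screened compounds plus 3 SD, cut at about 10% in these data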
AHR act = activators of human aryl hydrocarbon receptor; activation, % at 5 µM; P35869; 2.5% of 320,000 active; AHR-responsive luciferase reporter cells, luminescence; in the data active means activation above about 47%
ssDAF12 agonist = activators of S. stercoralis DAF-12 nuclear receptor. HEK293 ssDAF-12/GRIP1 lit1-tk-luc reporter, luminescence; % of 3 µM dafachronic acid response. activation, % at 6.8 µM. 1% of 370,000 active;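 active means activation above the mean over all tested compounds plus 3 SD, cut at about 0.9% in these data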
DAX1 inh-1 = DAX1 (NR0B1) inhibition, primary screen. HEK293T StAR-luciferase reporter, SF-1/DAX-1 repression relief. inhibition, % at 6.8 µM. 1.1% of 370,000 active. AID 652010;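 active means inhibition above the mean over all tested compounds plus 3 SD, cut at about 3.6% in these data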;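 further: higher inhibition means more luminescence from relief of DAX-1 repression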
DAX1 inh-2 = NR0B1 (DAX1) inhibition. 0.99% of 340,000 active. inhibition, % at 6.75 µM. AID 504766. P51843. HEK293 Gal4-DAX1 luciferase reporter, luminescence;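 active means inhibition above the mean over all tested compounds plus 3 SD, cut at about 4.2% in these data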;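 further: inhibition shows as a rise in luminescence from relieved DAX1 repression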
hcDAF12 agonist = activators of H. contortus DAF-12 nuclear receptor. activation, % at 6.8 µM. 1.4% of 370,000 active. HEK293 hcDAF-12 lit1-tk-luc reporter, luminescence; 0% DMSO, 100% Δ7-dafachronic acid;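 active means activation above the mean of all tested compounds plus 3 SD, cut at about 5.5% in these data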
AHR act confirm = confirmation of human aryl hydrocarbon receptor activators. shares compounds with AHR act. human cells, AHR-responsive luciferase reporter, luminescence. activation, % at 9 µM. 87% of 2,300 active. AID 2845; in the data active means activation above about 49%;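 further: HepG2 hepatoma cells carrying a DRE-driven firefly luciferase reporter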
PXR act counter = counter-screen for AHR activators: human PXR activators | activation, % at 11.6 µM | shares compounds with AHR act | AID 434939 | 88% of 2,300 active | cell-based PXR reporter, luciferase luminescence; in the data active means activation above about 11%;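 further: human hepatoma DPX-2 cells expressing full-length human PXR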
Target sequence (O75469 whole entry, looked up): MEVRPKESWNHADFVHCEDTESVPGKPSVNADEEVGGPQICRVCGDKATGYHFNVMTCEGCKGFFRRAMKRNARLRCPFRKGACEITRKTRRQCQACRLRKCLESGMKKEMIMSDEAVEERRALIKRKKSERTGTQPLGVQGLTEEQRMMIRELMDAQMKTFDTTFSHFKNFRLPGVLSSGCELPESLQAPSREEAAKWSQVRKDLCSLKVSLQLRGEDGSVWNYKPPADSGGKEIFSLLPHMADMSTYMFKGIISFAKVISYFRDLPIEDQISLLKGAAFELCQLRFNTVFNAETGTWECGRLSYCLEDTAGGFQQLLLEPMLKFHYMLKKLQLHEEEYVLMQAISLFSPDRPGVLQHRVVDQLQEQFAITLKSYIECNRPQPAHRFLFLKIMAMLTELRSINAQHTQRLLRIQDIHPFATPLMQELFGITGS
A number is an active result; i = inactive; nt = not tested or not shown.

SMILES	hgDAF-12 ag	AHR act	ssDAF12 agonist	DAX1 inh-1	DAX1 inh-2	hcDAF12 agonist	AHR act confirm	PXR act counter
N#C/C(=C\c1ccc(OC(=O)c2ccc(Br)s2)cc1)c1nc2ccccc2[nH]1	i	i	i	i	i	i	nt	nt
O=C(O)c1ccccc1C(=O)c1cccs1	i	i	i	i	i	i	nt	nt
CC(C)(C)c1ccc(NC(=O)COc2ccc(-n3ccnc3)cc2)cc1	i	i	i	i	i	i	nt	nt
CCOc1ccc(N=C(NN)c2ccc3ccccc3n2)cc1	i	108	i	i	i	i	110	19
Fc1ccc(-c2csc(NC(=S)Nc3ccccc3)n2)cc1	i	83.8	i	i	i	i	78.5	32.0
O=c1oc(CCCO)cc2ccc(C#Cc3cccnc3)cc12	i	88	i	i	i	i	76	18
COC(=O)c1cc(C)[nH]c2c(C)cc3nc4ccccc4c3c12	i	95.1	i	i	i	i	99.7	156.4
COc1ccc(C(C)(NC(C)=O)c2nc(-c3cccc(F)c3)cs2)cc1 (stereo not drawn)	i	nt	i	i	nt	i	nt	nt
O=C(Nc1cc(Cl)ccc1Cl)c1ccc(-c2ccccc2)cc1	i	87.4	i	i	i	i	90.3	28.7
c1ccc(CN=C2NN=C(c3cc4ccccc4o3)CS2)cc1	i	i	i	i	i	i	nt	nt
Cc1nc(NC(=O)C2CC2)sc1C(=O)Nc1ccc(Br)cc1	i	103	i	i	i	i	104	33
COC(=O)c1ccc(NC(=O)CCCN2C(=O)NC(C)(C)C2=O)cc1	i	nt	i	i	i	i	nt	nt
CCC(CO)Nc1cccc2c1S(=O)(=O)N(Cc1cn(Cc3ccc(F)cc3)nn1)Cc1ccccc1O2 (stereo not drawn)	i	nt	i	i	nt	i	nt	nt
S=C1Nc2ccccc2CS1	i	nt	i	i	i	i	nt	nt
COc1ccccc1Nc1nc2ccccc2[nH]1	i	119.4	i	i	i	i	62.9	35.3
O=C(N/N=C/c1ccc(O)cc1)c1ccc(COc2cc(Cl)ccc2Cl)o1	i	114.7	i	i	i	i	82.7	27.6
Cc1cc(C)c2[nH]c(C(=O)Nc3ccc(F)cc3Br)cc2c1	i	i	i	i	i	i	nt	nt
COc1ccc2c(c1)CC(C)C/C2=N\NC(=O)c1ccco1 (stereo not drawn)	i	i	i	i	i	i	nt	nt
Cn1nc(C(=O)Nc2ccc3c(c2)OCO3)c2ccccc2c1=O	i	123.1	2.4	i	i	i	107.1	i
COc1ccc(C(=O)CSc2nnc(-c3ccc(C)cc3)o2)cc1	i	i	i	i	i	i	nt	nt
CCc1noc(C)c1C(=O)Nc1nc(-c2ccc(F)cc2)c(C)s1	i	94.8	i	i	i	i	84.6	27.6
CCN(CC)CCNc1nc2cc(OC)c(OC)cc2c2nc(-c3ccccc3)nn12	i	90.4	i	i	i	i	i	i
O=C(Nc1ccc(-c2cn3c(n2)SCC3)cc1)c1ccc2ccccc2n1	i	i	i	i	i	i	nt	nt
CCc1c(C)nc2cc(-c3ccc(Cl)cc3)[nH]n2c1=O	11	113	i	i	4.8	i	95	22
O=C(NNC(=O)c1ccccc1C(=O)O)c1ccc(-c2ccccc2)cc1	i	i	i	i	nt	i	nt	nt
SMILES	hgDAF-12 ag	AHR act	ssDAF12 agonist	DAX1 inh-1	DAX1 inh-2	hcDAF12 agonist	AHR act confirm	PXR act counter
CC(C)(C)c1ccc(C(=O)Nc2nnc(Cc3c[nH]c4ccccc34)s2)cc1	i	90	i	i	i	i	88	14
COCc1[nH]nc2c1C(c1ccc(C)cc1)N(Cc1ccccc1)C2=O (stereo not drawn)	i	nt	i	i	nt	i	nt	nt
O=C(Nc1ccccc1)c1cc([N+](=O)[O-])ccc1Cl	i	88	i	i	i	5.8	95	14
CCn1c(C)cc(/C=C2\NC(=O)N(Cc3ccc(Cl)cc3)C2=O)c1C	i	i	i	i	i	i	nt	nt
Cc1cc(C)c2sc(NC(=O)C3CC3)nc2c1	i	106	i	i	i	i	117	59
COc1ccccc1NC(=O)CSc1nnc(-c2ccoc2C)o1	i	i	i	i	i	i	nt	nt
COc1ccc(OC)c(/C=N/NC(=O)CNC(=O)c2ccc(S(=O)(=O)N3CCOCC3)cc2)c1	i	125	i	i	i	i	i	i
